Compounds without any hit were thinned out: in the full panel of roughly 83,000, 20% have a hit.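 Activity criterion: percent growth below 10, measured after cells in 96-well plates were exposed to a single compound concentration for 48 hours.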 A number with no mark means an inactive call. Calls of active or inactive are those of the source.
Key:
Assay in all cases: NCI-60 one-dose screen, 48 h (100 = growth as untreated, 0 = no growth, -100 = all killed)
SR leukemia = details: 10 µM
RPMI-8226 leukemia = details: 10 µM
OVCAR-8 ovarian = details: 10 µM
OVCAR-5 ovarian = details: 10 µM
OVCAR-4 ovarian = details: 10 µM
SK-OV-3 ovarian = details: 10 µM
IGROV1 ovarian = details: 10 µM
OVCAR-3 ovarian = details: 10 µM
NCI/ADR-RES ovarian = details: 10 µM
T-47D breast = details: 10 µM
BT-549 breast = details: 10 µM
MDA-MB-435 melanoma = details: 10 µM
SW-620 colon = details: 10 µM
MCF7 breast = details: 10 µM unless noted
HCT-116 colon = details: 10 µM
HCC-2998 colon = details: 10 µM
HS 578T breast = details: 10 µM
KM12 colon = details: 10 µM

SMILES	growth (SR leukemia)	growth (RPMI-8226 leukemia) [%]	growth (OVCAR-8 ovarian) [%]	growth (OVCAR-5 ovarian) [%]	growth (OVCAR-4 ovarian) [%]	growth (SK-OV-3 ovarian)	growth (IGROV1 ovarian) [%]	growth (OVCAR-3 ovarian)	growth (NCI/ADR-RES ovarian)	growth (T-47D breast) [%]	growth (BT-549 breast) [%]	growth (MDA-MB-435 melanoma)	growth (SW-620 colon) [%]	growth (MCF7 breast) [%]	growth (HCT-116 colon) [%]	growth (HCC-2998 colon) [%]	growth (HS 578T breast) [%]	growth (KM12 colon) [%]
Cc1ccccc1C1N=C2Oc3ccccc3C=C2C(=O)N1 (stereo not given)	45.2%	95.4	53.3	17.3	74.5	-6.3% (active)	43.3	-27.1% (active)	9.64% (active)	48.1	27.2	-57.7% (active)	40	20.8	42.1	26.1		
O=c1[nH]nc(SC2CCCCC2)c(=O)[nH]1	97.6%	102	101	99	98.9	93.2%	101	96.2%	94.3%	99.6		105%	98.6	97.5		92	92	107
Cc1cc(=O)n(-c2ccc(F)cc2)[nH]1	97.1%	94.2	95.2	94.9	99.2	95.3%	102	103%	109%	69.5	105	105%	103	86.7	104	106		106
c1ccc2c(c1)Sc1ccccc1S2	117%	99.2	99.3	108	98.8	112%	106	113%	101%		97.5	110%	104	95.7	106	92.5	102	108
COc1cccc(/C=N/NC(=S)NC2CC3CCC2C3)c1O (stereo not given)	3.68% (active)	46.8	40.5	85.1	19.2	46.2%	67	6.8% (active)		35.7	79.8	76.4%	57.9	37.8	24.8	96.3	25.8	69.1
Sc1ccc(Nc2c3ccccc3nc3ccccc23)cc1	80.5%	44.2	106	99.2	95.6	79.2%	89.3	100%	51.3%	38	94.6	92.8%	61.3	71.7	96.4	68.9		65.5
CN(C)C(C)(C)CC(C)(C)C	93.5%	110	109	102	108	109%	106	100%		104		109%	101	101	100	109	104	93.6
CC(=O)c1cc2c(cc1F)C(C)(C)CCC2(C)C	92.5%	114	104	90.1	103	105%	101	101%	99.3%	109	101	106%	102	101	94.4			
Cc1ccc(N)cc1[N+](=O)[O-]	115%	116	103	116	83.3	112%	110	115%		107	97.9	119%	100	76.4	101	92.5	113	105
O=C(O)/C=C/c1ccc2c(c1)CCC2	80.2%	99.2	99.8	97.8	104	99.6%	118	117%	109%	104	100	99.8%	106	109	105	108		106
